Screen size: about 370,000 compounds; about 6,800 (1.8%) were called active.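 The calls were made as follows: active = activation above a cutoff set at the mean of all screened compounds plus 3 SD (cut at about 10% in these data); inactive = the rest.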 What follows is part of a selection rich in actives, with near analogues and random picks from the rest.

The subject of this test is Nuclear hormone receptor DAF-12 (Heterodera glycines), GAL4 fusion. Description: H. glycines DAF-12 receptor agonists, primary screen, cell-based, luminescence, HEK293, GAL4 fusion, UAS-luciferase (AID 687014).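 Also: 0% = DMSO wells and 100% = sodium butyrate wells.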 The settings on record: HEK293 GAL4-hgDAF12 UAS-luciferase reporter, agonist luminescence; at 6.8 µM; stronger effect = higher value; normalized to butyrate control.
With `COc1cc(SC)ccc1C(=O)Nc1nc(C)cs1`, the activation is -15.3% (inactive).

Turning to `Cc1ccc2c(c1)N(CC(=O)NCCc1ccc(Cl)cc1)C(=O)c1cccnc1O2`, the activation is 0.09% (inactive). As for `CCOC(=O)c1ccc(CS(=O)c2ccc(Cl)cc2)o1` (stereo not given), the figure is -2.05% (inactive). As for `S=c1[nH]nc(Nc2ccccc2)s1`, the figure is -0.56% (inactive); as for `Cc1csc(NC(=O)CSc2nc(=O)n(CCCN(C)C)c3c2CCC3)n1`, -0.31% (inactive); as for `N#CC1(Nc2ccc(-c3ccc(Cl)cc3)cc2)CCCC1`, 13.3% (active). As for `COC(=O)C(C(=O)OC)c1ccccc1NS(=O)(=O)c1cccc2ccccc12`, the figure is -2.1% (inactive); as for `CC(C)C(=O)NCc1cc(-c2ccc(Cl)cc2)no1`, -0.54% (inactive). Take `OC(c1ccccc1)c1nc(-c2cnc3ccccc3c2)cs1` (stereo not given): the activation is 22.6% (active). On to `Cc1ccccc1Nc1nc(N)nc(CN2CCN(c3ccccn3)CC2)n1`, for which the activation is -1.77% (inactive). Next, `C[C@H]1CCC/C=C/C(=O)c2c(O)cc(O)cc2CC(=O)O1`: -13.8% (inactive). In the case of `CN1CCN(c2ccc(NC(=O)c3ccccc3)cc2)CC1`, the activation was 10.5% (active). Next, `CCOc1ccc(NC(=O)C2CCCN(C(=O)Nc3ccccc3)C2)cc1` (stereo not given): 1.89% (inactive); `C[C@H](C(=O)N(C)c1ccccc1)[C@@H](O)c1ccc(Cl)cc1`: 1.73% (inactive). Next, `COC(=O)C1=C(C(=O)OC)C2C=C(C(C)C)C1C(=O)C2(C)O` (stereo not given): 2.89% (inactive); `Cc1cccnc1CC(C)NC(=O)c1cc(COc2cncc(Cl)c2)on1` (stereo not given): 1.14% (inactive). Next, `Cc1ccc(-n2ncc3c(=O)n(-c4ccc(C)c(C)c4)c(-c4ccco4)nc32)cc1`: 3.84% (inactive); `Cc1noc(C)c1/C=N/Nc1ccc2ccccc2n1`: 12.8% (active). Take `COc1ccc(-n2c(COc3ccccc3)nnc2SCC(=O)Nc2ccc3c(c2)OCO3)cc1`: the activation was -2.9% (inactive). Next, `COc1cccc(C(=O)Nc2nnc(S(=O)(=O)N3CCOCC3)s2)c1`: 3.2% (inactive). Next, `O=C(Nc1ccc(C2CC2(Cl)Cl)cc1)c1cccc([N+](=O)[O-])c1` (stereo not given): 14.5% (active). As for `O=C(Nc1cccc(Cl)c1)c1cncn1-c1ccc(F)cc1`, the figure is 1.29% (inactive); as for `CCCNC(=O)CCc1c(C)nc2c(c(C)nn2-c2ccc(C)cc2)c1C`, -0.59% (inactive); as for `C/C(=N/O)c1ccc(N2C(=O)C3C4C=CC(C3C2=O)C2C3C(=O)N(c5ccc(/C(C)=N/O)cc5)C(=O)C3C42)cc1` (stereo not given), -2.43% (inactive).

As for `O=C(CSc1nnc2ccccn12)c1ccccc1`, the activation is 8.56% (inactive).

(Values after PubChem BioAssay AID687014 (The Scripps Research Institute Molecular Screening Center, 2013).)
